Reference: PubChem BioAssay (Tox21)
“And” between values parts separate entries of the source, which are not always exact repeats. Identical values can stand only once. Results filed as inconclusive are left out. Entries that show only a call come without a potency. The source made the active and inactive calls. Unless noted, the call rests on the fitted dose curve; in most records, active means well fitted curve in the direction sought with a large enough effect in the repeat runs; inconclusive means weak or mixed curves; inactive means no such curve, though single readings can be large; an effect the other way counts as inactive or inconclusive.

Legend:
[1] = qHTS assay to identify small molecule agonists of the peroxisome proliferator-activated receptor delta (PPARd) signaling pathway - cell viability counter screen (AID 743211); further: nearly all actives have a fitted effect of over 55% in size
Summary of the method: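 In the same wells used for beta-lactamase reporter measurement, cytotoxicity is scored by CellTiter-Glo. HEK293H PPARd-bla cells receive compound for 17 h at 37C following a 5 h settling period.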

[2] = target: Peroxisome proliferator-activated receptor delta (Homo sapiens) (UniProt Q03181); experiment: qHTS assay to identify small molecule agonists of the peroxisome proliferator-activated receptor delta (PPARd) signaling pathway (AID 743212; calls by dose curve)
Sequence of Peroxisome proliferator-activated receptor delta (Homo sapiens) (Q03181 whole entry, looked up): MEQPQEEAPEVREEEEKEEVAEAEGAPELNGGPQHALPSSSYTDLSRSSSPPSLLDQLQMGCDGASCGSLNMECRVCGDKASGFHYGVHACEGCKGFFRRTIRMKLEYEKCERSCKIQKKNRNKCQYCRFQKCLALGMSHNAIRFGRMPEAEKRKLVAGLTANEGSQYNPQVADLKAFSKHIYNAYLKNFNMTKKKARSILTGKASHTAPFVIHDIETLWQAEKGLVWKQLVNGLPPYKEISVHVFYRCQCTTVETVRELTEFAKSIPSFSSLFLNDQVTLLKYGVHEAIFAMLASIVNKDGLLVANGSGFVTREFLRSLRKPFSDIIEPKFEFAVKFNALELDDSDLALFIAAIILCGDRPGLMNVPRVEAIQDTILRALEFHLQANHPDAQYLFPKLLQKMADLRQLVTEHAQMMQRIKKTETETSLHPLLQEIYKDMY
Summary of the method: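 Quantitative high-throughput agonist screen in a HEK293H beta-lactamase reporter line under UAS control. Compounds in DMSO, at 37 C. Fluorescence read after 2 h with FRET substrate at room temperature.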

[3] = qHTS assay to identify small molecule antagonists of the peroxisome proliferator-activated receptor delta (PPARd) signaling pathway - cell viability counter screen (AID 743213); further: nearly all actives have a fitted effect of over 50% in size
Summary of the method: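 Same-well viability: cells pre-incubated 5 h, dosed with compound plus 300 nM L165041, kept 17 h at 37 C, FRET substrate 2 h RT, then CellTiter-Glo 30 min RT and luminescence.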

[4] = target: Peroxisome proliferator-activated receptor delta (Homo sapiens) (UniProt Q03181); experiment: qHTS assay to identify small molecule antagonists of the peroxisome proliferator-activated receptor delta (PPARd) signaling pathway (AID 743215; active means well fitted inhibition curve with a large enough effect in the signal ratio in the repeat runs, not every such curve was filed as active; the % refers to the signal ratio;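 further: cells stimulated with agonist L165041 at 300 nM final during compound exposure; series mostly up to about 62 µM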)
Summary of the method: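 With L165041 present at 300 nM final, compounds were incubated 17 h at 37 C on PPARd UAS-bla HEK293H cells. A FRET-based beta-lactamase substrate was then applied for 2 h at room temperature and fluorescence intensity recorded.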

[5] = target: Bile acid receptor (Homo sapiens) (UniProt Q96RI1); experiment: qHTS assay to identify small molecule antagonists of the farnesoid-X-receptor (FXR) signaling pathway (AID 743217; active means well fitted inhibition curve with a large enough effect in the signal ratio in the repeat runs, not every such curve was filed as active; the % refers to the signal ratio)
Sequence of Bile acid receptor (Homo sapiens) (Q96RI1 whole entry, looked up): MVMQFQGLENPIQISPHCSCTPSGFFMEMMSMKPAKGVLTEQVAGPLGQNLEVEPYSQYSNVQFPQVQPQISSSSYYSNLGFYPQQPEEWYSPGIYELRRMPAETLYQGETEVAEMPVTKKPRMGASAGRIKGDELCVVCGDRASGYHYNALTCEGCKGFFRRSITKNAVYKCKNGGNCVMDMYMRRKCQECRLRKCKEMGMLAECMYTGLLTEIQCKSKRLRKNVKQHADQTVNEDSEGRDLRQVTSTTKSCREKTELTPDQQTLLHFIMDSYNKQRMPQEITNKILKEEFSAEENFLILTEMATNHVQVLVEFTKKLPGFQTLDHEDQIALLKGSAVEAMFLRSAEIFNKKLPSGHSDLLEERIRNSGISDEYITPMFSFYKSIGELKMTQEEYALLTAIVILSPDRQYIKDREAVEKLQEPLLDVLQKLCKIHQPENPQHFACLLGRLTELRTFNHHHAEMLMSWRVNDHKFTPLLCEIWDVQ
Summary of the method: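 In this cell-based antagonist screen, inhibition of CDCA-driven (50 uM final) UAS-beta-lactamase expression in HEK 293T cells was measured by FRET fluorescence following 16 h compound exposure at 37 °C.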

[6] = qHTS assay to identify small molecule agonists of the farnesoid-X-receptor (FXR) signaling pathway - cell viability counter screen (AID 743218); further: nearly all actives have a fitted effect of over 45% in size
Summary of the method: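 After 16 h at 37 C with test compounds, FXR-bla HEK 293T cells were given LiveBLAzer B/G substrate for 2 h at RT and then CellTiter-Glo; luminescence was taken after 30 min.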

[7] = target: Bile acid receptor (Homo sapiens) (UniProt Q96RI1); experiment: qHTS assay to identify small molecule agonists of the farnesoid-X-receptor (FXR) signaling pathway (AID 743220; active means well fitted activation curve with a large enough effect in the signal ratio in the repeat runs, not every such curve was filed as active; the % refers to the signal ratio)
Summary of the method: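 Beta-lactamase reporter under UAS control in GeneBLAzer FXR HEK 293T cells (5000/well) measured with LiveBLAzer FRET substrate after 2 h at room temperature. Compound exposure lasted 16 h at 37C.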

[8] = qHTS assay to identify small molecule antagonists of the farnesoid-X-receptor (FXR) signaling pathway - cell viability counter screen (AID 743221; active means well fitted cell-killing curve with a large enough effect in the repeat runs, not every such curve was filed as active; further: nearly all actives have a fitted effect of over 50% in size)
Summary of the method: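 Here viability was scored by luminescence after CellTiter-Glo addition to wells already read for beta-lactamase. Prior treatment: compound plus CDCA (50 uM final), 16 h, 37 C, HEK 293T FXR-bla cells.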

[9] = qHTS assay to identify small molecule agonists of the vitamin D receptor (VDR) signaling pathway - cell viability counter screen (AID 743224); further: series mostly up to about 63 µM; nearly all actives have a fitted effect of over 50% in size
Summary of the method: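 Here cell health was gauged by luminescent ATP detection (CellTiter-Glo, 30 min RT) in VDR-bla cells that had been incubated with test compounds for 16 h at 37C and 5% CO2.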

[10] = qHTS assay to identify small molecule antagonists of the vitamin D receptor (VDR) signaling pathway - cell viability counter screen (AID 743225); further: nearly all actives have a fitted effect of over 50% in size
Summary of the method: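 Compounds were pinned onto VDR-bla HEK 293T cells together with 1-alpha,25-dihydroxyvitamin D3 at 3 nM final. After 16 h at 37C and 5% CO2 plus the reporter readout, cell viability was measured by CellTiter-Glo luminescence (30 min, room temperature).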

[11] = qHTS assay to identify small molecule agonists of the NFkB signaling pathway (AID 1159509; active means well fitted curve in the direction sought with a large enough effect in the signal ratio in the repeat runs, not every such curve was filed as active; the % refers to the signal ratio; further: series mostly up to about 61 µM)
Summary of the method: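 NFkB-bla ME-180 cells with a beta-lactamase reporter under an NF-kB response element were plated overnight, treated with compounds in DMSO for 5 hr at 37 C, then loaded with FRET substrate for 1.5 hr at room temperature.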

[12] = qHTS assay to identify small molecule agonists of the NFkB signaling pathway - cell viability counter screen (AID 1159515; calls by dose curve; further: series mostly up to about 61 µM; nearly all actives have a fitted effect of over 55% in size)
Summary of the method: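 5 hr compound treatment of NFkB-bla ME-180 cells (2,000/well, seeded overnight beforehand), followed by reporter substrate for 1.5 hr. CellTiter-Glo added afterward; luminescence after 30 min RT.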

[13] = qHTS assay to identify small molecule agonists of the endoplasmic reticulum stress response signaling pathway (AID 1159516; active means well fitted activation curve with a large enough effect in the signal ratio in the repeat runs, not every such curve was filed as active; the % refers to the signal ratio)
Summary of the method: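 Reporter HeLa cells (ESRE-beta-lactamase) underwent 5 hr compound incubation at 37 C and 5% CO2 in quantitative HTS format. Detection followed 2 hr of FRET substrate loading at room temperature.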

[14] = qHTS assay to identify small molecule agonists of the endoplasmic reticulum stress response signaling pathway - cell viability counter screen (AID 1159517; calls by dose curve)
Summary of the method: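 Counter-screen wells were identical to the reporter wells. Cells were plated at 1,500 per well and dosed for 5 hr, then read for luminescence 30 min after CellTiter-Glo addition.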

[15] = qHTS assay to identify small molecule antagonists of the retinoid-related orphan receptor gamma (ROR-gamma) signaling pathway - cell viability counter screen (AID 1159520); further: nearly all actives have a fitted effect of over 50% in size
Summary of the method: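 Tet-on ROR gamma CHO cells were given compounds for 2 hr, then doxycycline hyclate at 1 uM final, and incubated 16 hr at 37 C. Viability was measured as ATP content by CellTiter-Glo luminescence.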

[16] = target: Nuclear receptor ROR-gamma (Homo sapiens) (UniProt P51449); experiment: qHTS assay to identify small molecule antagonists of the retinoid-related orphan receptor gamma (ROR-gamma) signaling pathway (AID 1159521)
Summary of the method: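 Test compounds were applied to Tet-on RORγ CHO cells 2 h ahead of doxycycline hyclate (1 uM final). Luciferase reporter activity was quantified by luminescence after 16 h at 37 C and 5% CO2.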

[17] = qHTS assay to identify small molecule agonists of the AP-1 signaling pathway - cell viability counter screen (AID 1159525; calls by dose curve; further: nearly all actives have a fitted effect of over 55% in size)
Summary of the method: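 AP-1-bla ME-180 cells in Opti-MEM with 0.5% dialyzed FBS, compound exposure 5 h at 37 C in 15-point titration. Viability read in the same wells as ATP content by CellTiter-Glo luminescence, normalised to tetra-n-octylammonium bromide and DMSO controls.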

[18] = qHTS assay to identify small molecule agonists of the AP-1 signaling pathway (AID 1159526; calls by dose curve; further: potency means the concentration at half of the fitted maximal effect)
[19] = target: Vitamin D3 receptor (Homo sapiens) (UniProt P11473); experiment: qHTS assay to identify small molecule agonists of the vitamin D receptor (VDR) signaling pathway (AID 743222; calls by dose curve)
Sequence of Vitamin D3 receptor (Homo sapiens) (P11473 whole entry, looked up): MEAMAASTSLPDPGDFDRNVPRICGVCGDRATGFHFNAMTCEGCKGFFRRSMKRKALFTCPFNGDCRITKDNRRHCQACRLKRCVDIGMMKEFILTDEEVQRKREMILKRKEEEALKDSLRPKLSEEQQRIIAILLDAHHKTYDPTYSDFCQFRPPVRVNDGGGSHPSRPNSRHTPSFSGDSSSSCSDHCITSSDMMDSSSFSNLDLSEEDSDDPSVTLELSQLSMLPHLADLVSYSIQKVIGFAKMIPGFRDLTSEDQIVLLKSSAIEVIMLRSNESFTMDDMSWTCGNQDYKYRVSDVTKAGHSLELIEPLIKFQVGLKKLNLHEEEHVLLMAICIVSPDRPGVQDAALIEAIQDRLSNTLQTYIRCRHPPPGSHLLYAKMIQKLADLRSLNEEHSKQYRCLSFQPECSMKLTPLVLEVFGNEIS
Summary of the method: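 VDR-bla cells were seeded, left 4 h, treated with compounds in DMSO for 16 h, incubated 2 h at RT with B/G FRET substrate, and read for fluorescence.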

[20] = target: Vitamin D3 receptor (Homo sapiens) (UniProt P11473); experiment: qHTS assay to identify small molecule antagonists of the vitamin D receptor (VDR) signaling pathway (AID 743223; active means well fitted inhibition curve with a large enough effect in the signal ratio in the repeat runs, not every such curve was filed as active; the % refers to the signal ratio)
Summary of the method: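 Inhibition of agonist-driven VDR signalling is scored in VDR-bla cells: 3 nM final 1alpha,25-dihydroxyvitamin D3 plus compound, 16 h at 37C, then beta-lactamase detection by FRET substrate fluorescence after 2 h.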

SMILES | outcome [1] | Potency [2] | outcome [3] | outcome [4] | outcome [5] | outcome [6] | outcome [7] | outcome [8] | outcome [9] | outcome [10] | outcome [11] | outcome [12] | outcome [13] | Potency [14] | outcome [15] | Potency [16] | outcome [17] | Potency [18] | outcome [19] | outcome [20]
O=C1C(c2[nH]c3ccccc3c2O)=Nc2ccccc21 | inactive | inactive | inactive | inactive | inactive | inactive | inactive | inactive | inactive | inactive | inactive | inactive | inactive | inactive | inactive | inactive | inactive | inactive | – | –
OC1C(O)C(O)C(O)C(O)C1O (stereo unspecified) | inactive | inactive | inactive | inactive | inactive | inactive | inactive | inactive | inactive | inactive | inactive | inactive | inactive | inactive | inactive | inactive | inactive | inactive | inactive | inactive
COc1ccc(OC)cc1 | inactive | inactive | inactive | inactive | – | inactive | – | inactive | inactive | inactive | inactive | inactive | inactive | inactive | inactive | inactive | inactive | inactive | inactive | inactive
CCOC(=O)n1ccn(C)c1=S | inactive | inactive | inactive | inactive | inactive | inactive | inactive | inactive | inactive | inactive | inactive | inactive | inactive | inactive | inactive | inactive | inactive | inactive | – | –
Nc1ccc(Cl)c(N)c1 | inactive | inactive | inactive | inactive | inactive | – | inactive | inactive | inactive | inactive | inactive | inactive | inactive | inactive | inactive | inactive | inactive | inactive | inactive | inactive
CC(C)CCCCCCCOC(=O)CCCCC(=O)OCCCCCCCC(C)C | inactive | inactive | inactive | inactive | inactive | inactive | inactive | inactive | inactive | inactive | inactive | inactive | inactive | inactive | inactive | inactive | inactive | inactive | inactive | inactive
C[Si]1(C)O[Si](C)(C)O[Si](C)(C)O[Si](C)(C)O1 | inactive | inactive | inactive | inactive | inactive | inactive | inactive | inactive | inactive | inactive | inactive | inactive | inactive | inactive | inactive | inactive | inactive | inactive | inactive | inactive
CCCOC(=O)c1ccccc1 | inactive | inactive | inactive | inactive | – | inactive | – | inactive | inactive | inactive | inactive | inactive | inactive | inactive | inactive | inactive | inactive | inactive | inactive | inactive
CC(=O)CCC=C(C)C | inactive | inactive | inactive | inactive | – | inactive | – | inactive | inactive | inactive | inactive | – | inactive | inactive | inactive | inactive | inactive | inactive | inactive | inactive
COc1cc(OC)c(C(=O)CCCN2CCCC2)c(OC)c1 | inactive | inactive | inactive | inactive | – | inactive | – | inactive | inactive | inactive | inactive | – | inactive | inactive | inactive | inactive | inactive | inactive | inactive | inactive
CNC(=O)Oc1ccc2c(c1)[C@]1(C)CCN(C)[C@@H]1N2C | inactive | inactive | inactive | inactive | inactive | inactive | inactive | inactive | inactive | inactive | inactive | – | inactive | inactive | inactive | inactive | inactive | inactive | inactive | inactive
c1ccc(Oc2ccccc2)cc1 | inactive | inactive | inactive | inactive | inactive | inactive | inactive | inactive | inactive | inactive | inactive | – | inactive | inactive | inactive | inactive | inactive | inactive | inactive | inactive
Cc1ccc2ncccc2c1 | inactive | inactive | inactive | inactive | – | inactive | – | inactive | inactive | inactive | inactive | – | inactive | inactive | inactive | inactive | inactive | inactive | – | –
OCc1cccc(Oc2ccccc2)c1 | inactive | inactive | inactive | inactive | inactive | inactive | inactive | inactive | inactive | inactive | inactive | – | inactive | inactive | inactive | inactive | inactive | inactive | inactive | inactive
O=C1c2ccccc2CCc2ccccc21 | inactive | inactive | inactive | inactive | inactive | inactive | inactive | inactive | inactive | inactive | inactive | – | inactive | inactive | inactive | inactive | inactive | 35.4 µM (active) and 23.9 µM (active) | – | –
CC(C)=CCl | inactive | inactive | inactive | – | inactive | inactive | inactive | inactive | inactive | inactive | inactive | – | inactive | inactive | inactive | inactive | inactive | inactive | inactive | inactive
CCCCCC(=O)O | inactive | inactive | inactive | inactive | – | inactive | – | inactive | inactive | inactive | inactive | – | inactive | inactive | inactive | inactive | inactive | inactive | inactive | inactive
Nc1nc(N)nc(-c2ccccc2)n1 | inactive | inactive | inactive | inactive | – | inactive | – | inactive | inactive | inactive | inactive | – | inactive | inactive | inactive | inactive | inactive | inactive | – | –
CC(=O)OCCOC(C)=O | inactive | – | inactive | – | – | inactive | – | inactive | inactive | inactive | inactive | – | inactive | inactive | inactive | inactive | inactive | inactive | inactive | inactive
CCCCCCCCCCCC(=O)OC | inactive | inactive | inactive | inactive | inactive | inactive | inactive | inactive | inactive | inactive | inactive | – | inactive | inactive | inactive | inactive | inactive | inactive | inactive | inactive
CC(C)c1cccc(C(C)C)c1 | inactive | inactive | inactive | inactive | inactive | inactive | inactive | inactive | inactive | inactive | inactive | – | inactive | inactive | inactive | inactive | inactive | inactive | inactive | inactive
CCO[Si](CCCN)(OCC)OCC | inactive | inactive | inactive | inactive | inactive | inactive | inactive | inactive | inactive | inactive | inactive | – | inactive | inactive | inactive | inactive | inactive | inactive | inactive | inactive
